This passage reports outcome and AC50 results from PubChem BioAssay (EPA / NIEHS).

Read-out in assay [1]: CD69, CD69 (gene 969)
Nature of the assay: BSK_LPS_CD69: BioMAP Diversity Plus: LPS Assay for CD69 Biomarker Activity (AID 2284303). Particulars: primary human HUVEC with PBMC. The procedure, abridged:
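Human umbilical vein endothelial cells co-cultured with PBMC under LPS stimulation, chemical exposure 24 h; cell-surface CD69 measured by ELISA and fitted in the positive direction versus DMSO.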

Assay [2] can be described thus: IUF_NPC2c_oligodendrocyte_migration_120hr: Leibniz Research Institute for Environmental Medicine (IUF) 120-hour Neural Progenitor Cell Migration Assay for Oligodendrocyte Migration (NPC2c) (AID 2284297).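 Also: O4-positive oligodendrocyte migration distance divided by radial glia migration distance.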 In outline:
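Exposure runs 5 days from differentiation onset at 37C, seven concentrations plus solvent control, DMSO at most 0.1%, applied to primary hNPC spheres on laminin. After fixation, O4 immunostaining gives oligodendrocyte distance from the sphere core, relative to radial glia migration.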

The nature of assay [3]: IUF_NPC2a_radial_glia_migration_120hr: Leibniz Research Institute for Environmental Medicine (IUF) 120-hour Neural Progenitor Cell Migration Assay for Radial Glia Migration (NPC2a) (AID 2284298). The method, then:
(§1) IUF_NPC2-5 is a cell-based, multiplexed assay that uses hNPC, a human primary neural progenitor cells, with measurements taken at 72 or 120 hours after chemical dosing in a 96-well plate. Human neural progenitor cells (hNPC) are generated from human fetal brain cortex at gestational week (GW) 16-19. In the neural progenitor cell migration and differentiation assay (NPC2-5), hNPCs grown as spheres are plated on an extracellular matrix and migrate and differentiate out of the sphere core. The processes radial glia migration, neuronal and oligodendrocyte migration as well as neuronal differentiation, neuronal morphology and oligodendrocyte differentiation are studied using automated phase contrast imaging and automated fluorescence imaging in combination with high content image analysis. In parallel, the cell viability is assessed using an alamar blue viability assay and the cytotoxicity using a lactate dehydrogenase dependent membrane integrity assay.IUF_NPC2a_radial_glia_migration_120hr is one of 12 assay components measured from the IUF_NPC2-5 assay. The migration distance of radial glia at 120 hr is assessed in um from the edge of the sphere core to the edge of the migration area based on fluorescent images of Hoechst-positive nuclei. With the identification of each nucleus position around the sphere core, migration-related parameters can be calculated. […]

Assay [4] is described as follows: IUF_NPC2a_radial_glia_migration_72hr: Leibniz Research Institute for Environmental Medicine (IUF) 72-hour Neural Progenitor Cell Migration Assay for Radial Glia Migration (NPC2a) (AID 2284299). In outline:
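Migration out of plated human neural progenitor spheres is scored at 72 h as the distance in um from the sphere core edge to the edge of the migration area. Values are the mean of four manual measurements per well, normalised to DMSO.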

Assay [5] can be described thus: IUF_NPC2b_neuronal_migration_120hr: Leibniz Research Institute for Environmental Medicine (IUF) 120-hour Neural Progenitor Cell Migration Assay for Neuron Migration (NPC2b) (AID 2284300). The method, then:
as §1, with “integrity assay.IUF_NPC2b_neuronal_migration_120hr” for “integrity assay.IUF_NPC2a_radial_glia_migration_120hr”, “assay. […] Neuronal migration is normalized to radial glia” for “assay. The”, “distance” for “distance of radial glia”, “120 hr.Data” for “120 hr is assessed in um”, “the IUF_NPC2b_neuronal_migration_120hr component was analyzed at the endpoint IUF_NPC2b_neuronal_migration_120hr in the positive analysis fitting direction relative to DMSO as the negative control and baseline” for “the edge”, “of activity.” for “of the sphere core to the edge of the migration area based on fluorescent images of Hoechst-positive nuclei. With the identification of each nucleus position around the sphere core, migration-related parameters can be calculated.”

A short description of assay [6]: IUF_NPC3_neuronal_differentiation_120hr: Leibniz Research Institute for Environmental Medicine (IUF) 120-hour Neuronal Differentiation Assay (NPC3) (AID 2284301). The procedure, abridged:
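Primary human fetal neural progenitor spheres (GW 16-19, 0.3 mm) plated on poly-D-lysine/laminin in N2 medium, exposed from day 0 for 120 h with half-medium refresh at day 3. TUBB3+ cells as percent of Hoechst nuclei in migration area; DMSO baseline.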

The nature of assay [7]: IUF_NPC4_neurite_length_120hr: Leibniz Research Institute for Environmental Medicine (IUF) 120-hour Neuronal Morphology Assay for Neurite Length (NPC4) (AID 2284302). The procedure, abridged: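 Human fetal cortex (GW 16-19) neural progenitor spheres, 0.3 mm, were plated on poly-D-lysine/laminin in N2 differentiation medium and exposed from day 0 for 120 h, half-feeding at day 3. Mean TUBB3+ neurite length (µm) came from skeletonized images, relative to DMSO.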

Assay [8] can be described thus: IUF_NPC5_oligodendrocyte_differentiation_120hr: Leibniz Research Institute for Environmental Medicine (IUF) 120-hour Oligodendrocyte Differentiation Assay (NPC5) (AID 2284304; active = hit-call score of the fitted dose curve at least 0.9, where 1 is the maximum). The procedure, abridged: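 Oligodendrocyte differentiation scored as O4-positive cells, found by CNN image analysis, as percent of Hoechst-stained nuclei in the migration area. Scoring followed 5 days of exposure of plated hNPC neurospheres differentiating in DMEM/F12 N2 medium at 37C, with compound refreshed at day 3.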

The nature of assay [9]: IUF_NPC2-5_cytotoxicity_72hr: Cytotoxicity Assessment at 72 hours in the Leibniz Research Institute for Environmental Medicine (IUF) Neural Progenitor Cell Migration and Differentiation Assay for Cytotoxicity (NPC2-5) (AID 2284306; active = hit-call score of the fitted dose curve at least 0.9, where 1 is the maximum;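 also: LDH release into supernatant measured by resorufin fluorescence marking membrane damage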). The procedure, abridged: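 Human fetal (GW 16-19) neural progenitor spheres, 0.3 mm, plated on poly-D-lysine/laminin in N2 differentiation medium and exposed from day 0 to 7 concentrations plus solvent control (DMSO ≤0.1%). LDH-dependent resazurin-to-resorufin fluorescence in supernatant at 72 h.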

Assay [10] is described as follows: IUF_NPC4_neurite_area_120hr: Leibniz Research Institute for Environmental Medicine (IUF) 120-hour Neuronal Morphology Assay for Neurite Area (NPC4) (AID 2284305; active = hit-call score of the fitted dose curve at least 0.9, where 1 is the maximum). In outline:
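Human fetal cortex-derived neural progenitor spheres (0.3 mm, GW 16-19) plated on poly-D-lysine/laminin in N2 differentiation medium and exposed from day 0 for 120 h across 7 concentrations plus solvent control. Neurite area is mean pixel area per TUBB3-positive neuron via skeletonization, analysed relative to DMSO.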

Inconclusive results are not listed. Activity calls are given as the source filed them. The calls were made as follows, unless noted: active = hit-call score of the fitted dose curve at least 0.9, where 1 is the maximum; inactive = score below 0.9.

In the case of `OC1OC[C@@H](O)[C@H](O)[C@H]1O` (some centres undefined), the outcome in [1] was inactive.

`OC[C@H]1O[C@H](O[C@]2(CCl)O[C@H](CCl)[C@@H](O)[C@@H]2O)[C@H](O)[C@@H](O)[C@H]1Cl`: the outcome in assay [1] was inactive.

Consider `CN(C)C(=N)N=C(N)N`, for which the outcome in assay [2], in assay [3], in [4], in assay [5], in [6] and in [7] was inactive. The call in assay [8] and in assay [9] was inactive.

Regarding `CC(=O)[C@H]1CC[C@H]2[C@@H]3CC=C4C[C@@H](O)CC[C@]4(C)[C@H]3CC[C@]12C`, the result in assay [1] was inactive.

In the case of `C[C@H]1C[C@@H]2[C@H]([C@@H](O)C[C@@]3(C)[C@H]2CC[C@]3(O)C(=O)CO)[C@@]2(C)C=CC(=O)C=C12`, in [1], the result was inactive.

Turning to `CC[Si](OC(C)=O)(OC(C)=O)OC(C)=O`, the outcome in assay [1] was inactive.

By AC50 is commonly meant the midpoint of the concentration-response curve, whichever way the signal moves. In the case of `N#Cc1ccc(CC(=NNC(=O)Nc2ccc(OC(F)(F)F)cc2)c2cccc(C(F)(F)F)c2)cc1`, the outcome in assay [2], in assay [3], in assay [4], in assay [5], in [6] and in assay [7] was inactive. The outcome in assay [10] and in assay [9] was inactive. Also, the AC50 in [8] is 0.784 µM (active).

For the compound `CCC(=O)OCc1ccccc1`, the result in assay [1] was inactive.

`CC(=O)OCCC(C)CC(C)(C)C` (centres undefined): in [1], the outcome was inactive.

Turning to `COc1cc(C=O)ccc1OC(=O)C(C)C`, the outcome in assay [1] was inactive.

For the compound `Cc1cc(C2(c3cc(C)c(O)cc3C)OS(=O)(=O)c3ccccc32)c(C)cc1O`, in assay [1], the result was inactive.

`Nc1cc([N+](=O)[O-])ccc1O`: in assay [1], the outcome was inactive.

Turning to `NCCNCCN`, the result in assay [1] was inactive.

Regarding `C=CCOC(=O)CCC1CCCCC1`, the result in assay [1] was inactive.
